Assay outcomes deposited in PubChem BioAssay by several laboratories.
Rows were chosen to be rich in hits. Some 1.5% of all compounds tested hit in one or more screens of this group.
SARS 3CLpro inh = SARS-CoV 3CLpro protease inhibition. inhibition, % at 6 µM. 0.14% of 290,000 active. P0C6X7. recombinant SARS-CoV 3CLpro, quenched FRET peptide cleavage; in the data active = inhibition above about 12%
VHR inh abs = inhibitors of human VHR1 phosphatase (DUSP3) | P51452 | recombinant VHR phosphatase, pNPP absorbance | inhibition, % at 13.3 µM | 0.52% of 290,000 active | AID 1654; in the data active = inhibition above about 50%
Target sequence (P51452 whole entry, looked up): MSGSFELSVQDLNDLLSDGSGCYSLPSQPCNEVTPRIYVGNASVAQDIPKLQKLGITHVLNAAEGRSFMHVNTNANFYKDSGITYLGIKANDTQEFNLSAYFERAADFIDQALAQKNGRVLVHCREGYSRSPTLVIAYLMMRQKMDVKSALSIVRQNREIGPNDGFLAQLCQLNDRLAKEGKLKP
Mtb hypoxia inh = Mtb hypoxia fluorescent reporter inhibition; M. tuberculosis hypoxia-regulated fluorescent reporter, fluorescence; fluorescence inhibition, % (test concentration not listed); 0.1% of 300,000 active; AID 1159583; in the data active = fluorescence inhibition mostly above about 23%, no sharp cut-off; inactive = mostly below about 17%
PrP 5UTR inh = inhibition of PrP 5' UTR reporter expression; cell-based PrP 5' UTR mRNA reporter, plate reader; inhibition, % (no concentration beside the values); 0.35% of 340,000 active; AID 488862; in the data active = inhibition above about 52%
MazEF act = increases E. coli MazEF RNase cleavage of RNA. P0AE70. FAM/BHQ RNA-DNA oligo cleavage fluorescence, 5 h. activation, % at 20 µM. 0.32% of 350,000 active. AID 504720; in the data active = activation above about 50%
Target sequence (P0AE70 whole entry, looked up): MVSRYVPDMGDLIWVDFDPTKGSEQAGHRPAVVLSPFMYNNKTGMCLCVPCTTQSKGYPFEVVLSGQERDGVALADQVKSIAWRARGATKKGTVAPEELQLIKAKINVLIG
PrPC TRFRET = reduces human prion protein on the cell surface; 0.43% of 370,000 active; inhibition, % at 13.8 µM; AID 720596; P04156; cell surface PrPC, TR-FRET read-out; in the data active = inhibition above about 24%
Numbers stand for hits; 0 = inactive; - = no result shown; + = active, no number.

SMILES	SARS 3CLpro inh	VHR inh abs	Mtb hypoxia inh	PrP 5UTR inh	MazEF act	PrPC TRFRET
COC(=O)c1ccc(CCc2cc(O)ccc2O)cc1	-	-	-	0	0	-
Cn1c(=O)n(C)c2cc(C=C3SC(=O)N(CC(=O)N4CCOCC4)C3=O)ccc21	-	-	0	-	-	-
Cc1ccc(/C=C2\SC(=S)N(CCC(=O)Nc3cccnc3)C2=O)cc1	0	0	0	0	82	0
CCC(=O)c1cn(C(=CC(=O)OC(C)(C)C)CCC(OC)OC)cc1CC	-	-	0	-	-	-
CCOC(=O)Cc1csc(NC(=S)NC(=O)c2ccccc2C)n1	0	52.7	0	0	0	0
CC(=O)c1ccc(C(=O)N2CCC(CO)(Cc3cccc(C(F)(F)F)c3)CC2)cc1	0	53	0	0	0	0
CCCCn1c(N)c(N(CCOC)C(=O)c2oc3ccc(Br)cc3c2C)c(=O)[nH]c1=O	-	-	26	0	0	0
CCCCc1nnc(NC(=O)CSCc2cc(=O)n3cc(C)sc3n2)s1	0	56	0	0	0	0
CCCCN1CC[C@@H]2C=CC[C@H](C(=O)OC)[C@@H]2C1=O	-	-	0	0	79.7	0
COc1cccc(N2CCN(c3ncnc4c3[nH]c3ccc(F)cc34)CC2C)c1 (stereo unspecified)	0	0	0	0	0	85
Cc1onc(-c2c(F)cccc2Cl)c1C(=O)Nc1nccs1	0	0	0	0	0	0
COc1cccc(C(C)(O)c2nc(-c3cccc(C(=O)O)c3)cs2)c1 (stereo unspecified)	-	-	-	-	-	0
O=C(Nc1ccc(F)c(Cl)c1)C1CC(=O)n2c(nc3ccccc32)N1 (stereo unspecified)	0	53.0	0	0	0	0
COCCCNC(=O)C(CC(N)=O)NC(=O)OCc1ccccc1 (stereo unspecified)	0	0	0	-	0	0
CC1CN(C(C)CO)C(=O)c2cc(NS(=O)(=O)c3ccccc3)ccc2OC1CN(C)C(=O)Nc1ccc(C(F)(F)F)cc1 (stereo unspecified)	-	-	0	-	-	-
CC(C)n1c(NCc2cc(Cl)ccc2O)nc2ccccc21	0	54.5	0	0	0	0
Cc1ccc(-c2ccc(C=N/N=C3/NC(=O)C(CC(=O)O)S3)o2)c([N+](=O)[O-])c1 (stereo unspecified)	-	-	0	-	-	-
Cc1ccc(C)c(Cn2nc(-c3ccccc3)ccc2=O)c1	0	53	0	0	0	0
Nc1ccccc1S(N)(=O)=O	-	-	0	0	0	0
O=C1CN(C(=O)COC(=O)c2ccc(Br)o2)c2ccccc2N1	-	-	26	0	0	0
CC(=NNC(=O)C(C)n1nc(C)c([N+](=O)[O-])c1C)c1ccc(OCC(N)=O)cc1 (stereo unspecified)	-	-	0	-	-	-
COCc1cccc(C2=CC(=O)CC(c3ccc(F)cc3)C2)c1 (stereo unspecified)	-	-	0	-	-	-
O=C1NC2(CCCCC2)N=C1c1ccc(Br)cc1	0	55	0	0	0	0
Clc1ccccc1/C=N/NC1=Nc2cccc3cccc1c23	0	0	-	0	231	0
Cc1ccc(C(=O)NNC2=Nc3cccc4cccc2c34)cc1	0	0	0	0	86	0
SMILES	SARS 3CLpro inh	VHR inh abs	Mtb hypoxia inh	PrP 5UTR inh	MazEF act	PrPC TRFRET
Oc1cccc(C=NN2CCCCC2)c1O	-	-	0	-	-	-
O=c1[nH]c(-c2ccccc2)cn1C1CCN(Cc2ccc(-c3nc4ccc(Br)cc4nc3-c3ccccc3)cc2)CC1	-	-	-	-	-	31
COc1ccc(C)cc1NS(=O)(=O)c1ccc(-c2cnc(C3CC3)o2)cc1	0	0	0	75.5	0	0
CC(C)CC(NC(=O)C(NC(=O)OC(C)(C)C)C(C)C)C(=O)NC(CCC(=O)OCc1ccccc1)C(N)=O (stereo unspecified)	0	0	0	0	0	0
Cc1ccc(C(=O)OCC(=O)N(C)c2ccccc2)c(C)c1	0	0	0	0	0	0
C=CCN1C(=O)/C(=C\C=C2\N(C)c3ccccc3C2(C)C)SC1=S	0	0	-	0	0	0
COC(=O)C1=C(c2ccc(C(C)=O)cc2)CC2CCC1N2C(=O)N1CCOCC1 (stereo unspecified)	-	-	0	-	-	-
CCCCC(=O)Nc1c(-c2cccc(OC)c2)c(=O)c2ccccc2n1C	0	58.2	0	0	0	0
COc1cccc(C2=NOC(C(=O)N3CCc4ccccc4C3)C2)c1 (stereo unspecified)	0	55	-	0	0	0
Oc1[nH]c2ccc(Br)cc2c1N=Nc1ccc(F)cc1	0	0	0	0	564	0
O=C(N/N=C1\CCCc2ccccc21)c1cccc(Br)c1	0	0	-	0	0	0
COc1ccc(-c2cc(=O)oc3c(O)c(O)ccc23)cc1	0	59.0	0	0	0	0
CC=C(C)C(=O)OC1c2cc3c(c4c2[C@@]2(CO4)C(=O)C(OC)=C(OC)C=C2CC(C)C1C)OCO3 (stereo partly specified)	-	-	0	-	-	-
CC1CCCN(S(=O)(=O)c2ccc(S(=O)(=O)N3CCCN(Cc4ccccc4)C3)cc2)C1 (stereo unspecified)	-	51.9	0	0	0	0
COc1ccc2nc3ccccc3nc2c1NC(=O)c1ccc(Cl)cc1Cl	0	0	0	0	+	0
Cc1ccc(/C=C2/NC(=O)N(Cc3ccccc3F)C2=O)s1	0	0	0	0	86	0
CCCN1C(=O)C(=Cc2ccc(C)s2)SC1=Nc1ccc(OC)cc1	-	-	0	-	-	-
CCOc1ccc(N(CC(=O)Nc2ccccc2Cl)S(C)(=O)=O)cc1	0	59	0	0	0	0
Cc1cc(/C=C2\C(=O)NC(=O)N(Cc3ccco3)C2=O)c(C)n1-c1ccc(C(=O)O)cc1	0	0	0	0	0	0
CC(C)OCCCn1c(=O)c2ccccc2n2c(CCC(=O)O)nnc12	0	0	0	0	0	0
CS(=O)(=O)N1c2ccccc2[C@]2(Br)CC3C(=O)NC(Cc4ccccc4)C(=O)N3C12 (stereo partly specified)	-	-	0	-	-	-
Br/C(C=NNc1nc(N2CCOCC2)nc(N2CCOCC2)n1)=C\c1ccccc1	-	-	0	-	-	-
c1ccc(CN2CN=C(Nc3nc4ccccc4s3)NC2)cc1	0	0	0	0	55.5	0
Cc1c(NC(=O)CSc2ccc(Cl)cc2)cccc1-c1nc2cc(Cl)ccc2o1	0	0	-	0	129.4	0
CCCN1C(=O)C(=NOCC(=O)NC23CC4CC(CC(C4)C2)C3)c2ccccc21	-	-	0	-	-	-
SMILES	SARS 3CLpro inh	VHR inh abs	Mtb hypoxia inh	PrP 5UTR inh	MazEF act	PrPC TRFRET
Cc1cc(C)c(C(=O)NNC(=O)c2cccnc2)c(C)c1	0	56	0	0	0	0
Cc1nc(S(=O)(=O)c2ccc(Cl)cc2)c(N(C)C)o1	0	53	0	0	0	0
CCOC(=O)CSc1nnc(CSc2nc(C)cc(C)n2)n1Cc1ccco1	0	0	0	0	74	0
CC(C)n1cc(C2CC3CN(Cc4cccc(Cl)c4)C(=O)[C@]34CCCN24)cn1 (stereo partly specified)	-	-	0	-	-	-
Cc1ccc(-c2c3c([nH]c(=S)c2C#N)CCCC3)o1	0	0	0	0	88	0
O=C(O)COc1ccccc1/C=C1\SC(=O)N(Cc2ccc(F)cc2)C1=O	0	0	0	0	0	0
O=C(NCc1cccc(Cl)c1)c1ccc2nc[nH]c2c1	0	56	0	0	0	0
CSc1nncc(C(C)=NO)n1	-	-	0	-	-	-
